Assay [1] is described as follows: NCI Yeast Anticancer Drug Screen. Data for the rad50 strain (AID 155).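 Further: 0% = growth of vehicle-only cultures of the same strain.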 The following applies: S. cerevisiae rad50 strain growth inhibition, hits give high values. In a few lines:
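DNA repair mutant yeast, compound exposure, growth read-out; inhibition is taken relative to vehicle.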

Assay [2] in a line: NCI Yeast Anticancer Drug Screen. Data for the mec2-1 strain (AID 157). The following applies: S. cerevisiae mec2-1 strain, hits give high values. The essentials:
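Vehicle-treated cultures served as reference for growth inhibition of compound-exposed mec2-1 yeast.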

A short description of assay [3]: NCI Yeast Anticancer Drug Screen. Data for the sgs1 mgt1 strain (AID 161).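 Further: 0% = growth of cultures given vehicle only.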 The following applies: S. cerevisiae sgs1 mgt1 strain, hits give high values. In a few lines:
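Test agents were incubated with a DNA-repair-mutant yeast strain. Growth was then read and compared against vehicle-treated controls.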

A short description of assay [4]: NCI Yeast Anticancer Drug Screen. Data for the cln2 rad14 strain (AID 165).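 Further: 0% = growth equal to vehicle treated cultures.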 As to conditions: S. cerevisiae cln2 rad14 strain, hits give high values. The essentials: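 Each compound was tested on cln2 rad14 yeast. Inhibition of growth was calculated against vehicle-exposed controls.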
Assay [5] in a line: NCI Yeast Anticancer Drug Screen. Data for the bub3 strain (AID 167). As to conditions: S. cerevisiae bub3 mutant strain, hits give high values. In a few lines: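 In this screen, a yeast mutant lacking normal mitotic checkpoint function is challenged with compound. Relative growth versus vehicle gives the inhibition value.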
Assay [6] is described as follows: NCI Yeast Anticancer Drug Screen. Data for the mlh1 rad18 strain (AID 175). As to conditions: S. cerevisiae mlh1 rad18 strain growth inhibition, hits give high values. In a few lines: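 Vehicle-treated cultures served as the reference for growth inhibition in a yeast strain carrying DNA damage repair alterations exposed to each compound.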
Where [7] appears, read: at 5.0 µM (retest, dose inferred, filed as 0.5).
The mark [8] stands for this setting: at 50.0 µM (retest, dose inferred, filed as 5.0).

Consider ten compounds from PubChem BioAssay (NCI).

About 79,000 compounds went through this panel and 15% of them were active in at least one assay; those are over-represented in the sample as a whole. Values without a mark were called inactive. Activity calls are given as the source filed them. No stated cut-off is given here; in the data, active means growth inhibition above about 70%; inactive means the rest.

Consider `O=C(/C=C/c1ccccc1)CCN1CCC2CCC(C2)C1` (stereo not given), for which the growth inhibition was 2% in assay [1] (setting [7]); 55% in assay [1] (setting [8]); 62.9% in assay [1] (at 50.0 µM); 9% in assay [2] (setting [7]); 82% (active) in assay [2] (setting [8]); 93% (active) in assay [2] (at 50.0 µM). The growth inhibition in assay [3] (setting [7]) was 15%; in assay [3] (setting [8]), 54%; in assay [3] (at 50.0 µM), 76.1% (active); in assay [4] (setting [7]), 11%; in assay [4] (setting [8]), 58%; in assay [4] (at 50.0 µM), 27.6%. The growth inhibition in assay [5] (setting [7]) is 3%; in assay [5] (setting [8]) it was 79% (active); in assay [5] (at 50.0 µM), 46.9%; in assay [6] (setting [7]) it was 8%; in assay [6] (setting [8]) it was 81% (active); in assay [6] (at 50.0 µM), 79.5% (active).

In the case of `CN(C)CC1CCCCCC(Br)C1=O` (stereo not given), the growth inhibition was 18% in assay [1] (setting [7]); 78% (active) in assay [1] (setting [8]); 63.9% in assay [1] (at 50.0 µM); 14% in assay [2] (setting [7]); 80% (active) in assay [2] (setting [8]); 70.2% (active) in assay [2] (at 50.0 µM). The growth inhibition is 11% in assay [3] (setting [7]); 92% (active) in assay [3] (setting [8]); 84% (active) in assay [3] (at 50.0 µM); 12% in assay [4] (setting [7]); 69% in assay [4] (setting [8]); 91.5% (active) in assay [4] (at 50.0 µM). Besides, the growth inhibition in assay [5] (setting [7]) is -7%; in assay [5] (setting [8]), 21%; in assay [5] (at 50.0 µM), 7.05%; in assay [6] (setting [7]), 55%; in assay [6] (setting [8]), 96% (active); in assay [6] (at 50.0 µM), 91% (active).

`COC(=O)c1ccccc1CC(Cc1ccc2c(c1)CCC2)C(=O)OC` (stereo not given): the growth inhibition was 20% in assay [1] (setting [7]); 27% in assay [1] (setting [8]); 35% in assay [1] (at 50.0 µM); 12% in assay [2] (setting [7]); 14% in assay [2] (setting [8]); 16.9% in assay [2] (at 50.0 µM). In addition, the growth inhibition in assay [3] (setting [7]) is 10%; in assay [3] (setting [8]) it was 20%; in assay [3] (at 50.0 µM) it was 29.6%; in assay [4] (setting [7]), 9%; in assay [4] (setting [8]) it was -2%; in assay [4] (at 50.0 µM), 13.7%. Also, the growth inhibition was 16% in assay [5] (setting [7]); 27% in assay [5] (setting [8]); 12.3% in assay [5] (at 50.0 µM); 16% in assay [6] (setting [7]); 15% in assay [6] (setting [8]); 4.25% in assay [6] (at 50.0 µM).

With `COc1ccc(CCCC(=O)O)c2c(OC)cccc12`, the growth inhibition was 14% in assay [1] (setting [7]); 58% in assay [1] (setting [8]); 80.8% (active) in assay [1] (at 50.0 µM); 0% in assay [2] (setting [7]); 48% in assay [2] (setting [8]); 39.9% in assay [2] (at 50.0 µM). Also, the growth inhibition is 7% in assay [3] (setting [7]); 62% in assay [3] (setting [8]); 60.8% in assay [3] (at 50.0 µM); 23% in assay [4] (setting [7]); 55% in assay [4] (setting [8]); 72.2% (active) in assay [4] (at 50.0 µM). Moreover, the growth inhibition in assay [5] (setting [7]) is 4%; in assay [5] (setting [8]), 60%; in assay [5] (at 50.0 µM), 49.9%; in assay [6] (setting [7]), 5%; in assay [6] (setting [8]) it was 73% (active); in assay [6] (at 50.0 µM) it was 78.3% (active).

With `COc1cc(C(=O)C=[N+]=[N-])c([N+](=O)[O-])c(OC)c1OC`, the growth inhibition in assay [1] (setting [7]) is 12%; in assay [1] (setting [8]), 77% (active); in assay [1] (at 50.0 µM) it was 63.2%; in assay [2] (setting [7]) it was 22%; in assay [2] (setting [8]), 91% (active); in assay [2] (at 50.0 µM), 90.8% (active). Further, the growth inhibition was 19% in assay [3] (setting [7]); 92% (active) in assay [3] (setting [8]); 91.8% (active) in assay [3] (at 50.0 µM); 11% in assay [4] (setting [7]); 51% in assay [4] (setting [8]); 41.9% in assay [4] (at 50.0 µM). Also, the growth inhibition was 9% in assay [5] (setting [7]); 67% in assay [5] (setting [8]); 93.2% (active) in assay [5] (at 50.0 µM); 8% in assay [6] (setting [7]); 89% (active) in assay [6] (setting [8]); 94.4% (active) in assay [6] (at 50.0 µM).

Take `Brc1ccc(CCNCCN2CCCCC2)cc1`: the growth inhibition in assay [1] (setting [7]) was 19%; in assay [1] (setting [8]) it was 65%; in assay [1] (at 50.0 µM), 50.9%; in assay [2] (setting [7]) it was 25%; in assay [2] (setting [8]) it was 68%; in assay [2] (at 50.0 µM) it was 21%. For the same compound, the growth inhibition in assay [3] (setting [7]) is 24%; in assay [3] (setting [8]) it was 68%; in assay [3] (at 50.0 µM), 63.2%; in assay [4] (setting [7]), 45%; in assay [4] (setting [8]) it was 61%; in assay [4] (at 50.0 µM) it was 37.6%. The growth inhibition is 15% in assay [5] (setting [7]); 57% in assay [5] (setting [8]); 61.1% in assay [5] (at 50.0 µM); 25% in assay [6] (setting [7]); 89% (active) in assay [6] (setting [8]); 45% in assay [6] (at 50.0 µM).

Regarding `O=C1CSC(=S)N1c1ccc(F)cc1F`, the growth inhibition is 8% in assay [1] (setting [7]); 86% (active) in assay [1] (setting [8]); 89.8% (active) in assay [1] (at 50.0 µM); -2% in assay [2] (setting [7]); 82% (active) in assay [2] (setting [8]); 22.6% in assay [2] (at 50.0 µM). Moreover, the growth inhibition is 10% in assay [3] (setting [7]); 78% (active) in assay [3] (setting [8]); 65.2% in assay [3] (at 50.0 µM); -3% in assay [4] (setting [7]); 16% in assay [4] (setting [8]); -9% in assay [4] (at 50.0 µM). The growth inhibition in assay [5] (setting [7]) is -3%; in assay [5] (setting [8]) it was 84% (active); in assay [5] (at 50.0 µM), 83.8% (active); in assay [6] (setting [7]), 3%; in assay [6] (setting [8]) it was 89% (active); in assay [6] (at 50.0 µM) it was 70.2% (active).

Consider `CC(=O)Sc1ccccc1C(=O)NCc1ccc(Cl)cc1`, for which the growth inhibition in assay [1] (setting [7]) is 2%; in assay [1] (setting [8]) it was 97% (active); in assay [1] (at 50.0 µM), 97.8% (active); in assay [2] (setting [7]), -8%; in assay [2] (setting [8]), 98% (active); in assay [2] (at 50.0 µM), 99% (active). Moreover, the growth inhibition in assay [3] (setting [7]) was 2%; in assay [3] (setting [8]) it was 97% (active); in assay [3] (at 50.0 µM), 97.8% (active); in assay [4] (setting [7]) it was -12%; in assay [4] (setting [8]), 94% (active); in assay [4] (at 50.0 µM) it was 98.5% (active). Besides, the growth inhibition in assay [5] (setting [7]) was 0%; in assay [5] (setting [8]), 96% (active); in assay [5] (at 50.0 µM), 98.5% (active); in assay [6] (setting [7]) it was 13%; in assay [6] (setting [8]), 96% (active); in assay [6] (at 50.0 µM) it was 98.7% (active).

For `CC1=NN(c2ccccc2)C(=O)C12[C@H](c1ccccc1)C2(C#N)C#N` (stereo not given in full), the growth inhibition in assay [1] (setting [7]) is 34%; in assay [1] (setting [8]), 92% (active); in assay [1] (at 50.0 µM), 84% (active); in assay [2] (setting [7]), 37%; in assay [2] (setting [8]), 78% (active); in assay [2] (at 50.0 µM), 54%. Besides, the growth inhibition was 46% in assay [3] (setting [7]); 96% (active) in assay [3] (setting [8]); 87.3% (active) in assay [3] (at 50.0 µM); 25% in assay [4] (setting [7]); 74% (active) in assay [4] (setting [8]); 66.4% in assay [4] (at 50.0 µM). The growth inhibition was 41% in assay [5] (setting [7]); 81% (active) in assay [5] (setting [8]); 77.6% (active) in assay [5] (at 50.0 µM); 41% in assay [6] (setting [7]); 87% (active) in assay [6] (setting [8]); 75.8% (active) in assay [6] (at 50.0 µM).

Consider `O=C(O)Cc1c(-c2noc(-c3ccccc3)c2CC(=O)O)noc1-c1ccccc1`, for which the growth inhibition in assay [1] (setting [7]) is -10%; in assay [1] (setting [8]), -3%; in assay [1] (at 50.0 µM), 28.5%; in assay [2] (setting [7]) it was 8%; in assay [2] (setting [8]), -2%; in assay [2] (at 50.0 µM), 46.8%. Also, the growth inhibition in assay [3] (setting [7]) is -16%; in assay [3] (setting [8]), -8%; in assay [3] (at 50.0 µM), 26.6%; in assay [4] (setting [7]), 1%; in assay [4] (setting [8]), -10%; in assay [4] (at 50.0 µM), 58.4%. For the same compound, the growth inhibition was -7% in assay [5] (setting [7]); 0% in assay [5] (setting [8]); 97.1% (active) in assay [5] (at 50.0 µM); 4% in assay [6] (setting [7]); -9% in assay [6] (setting [8]); 40.1% in assay [6] (at 50.0 µM).
